The nature of test [1]: qHTS assay to identify small molecule antagonists of the estrogen related receptor (ERR) signaling pathway - cell viability counter screen (AID 1224818). Further: potency means the concentration at half of the fitted maximal effect. In a few lines:
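ERR cells, 2,000 per well, compound added after 6 h and incubated 17.5 h at 37 C. Viability read by CellTiter-Fluor fluorescence after a further 30 min at 37 C.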
For orientation: qHTS replaces the single test concentration by a dilution series.

Test [2] in a line: qHTS assay to identify small molecule antagonists of the estrogen related receptor (ERR) signaling pathway (AID 1224819; further: nearly all actives have a fitted effect of over 50% in size; further: potency means the concentration at half of the fitted maximal effect). In a few lines:
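ERR reporter cell line (NTP) plated at 2,000 cells/well, settled 6 h at 37C/5% CO2, then exposed to LOPAC compounds for 18 h at 37C. One-Glo luciferase luminescence read after 30 min at room temperature.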

A short description of test [3]: qHTS assay to identify small molecule agonists of the estrogen related receptor (ERR) signaling pathway (AID 1224820). In a few lines:
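Quantitative HTS of the LOPAC library used NTP ERR reporter cells treated 18 h at 37 C. Signal is luminescence after One-Glo addition and a 30 min room-temperature incubation.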

Test [4] is described as follows: qHTS assay to identify small molecule antagonists of the estrogen related receptor signaling pathway with the pleiotropic PPARgamma coactivator (PGC) cell viability counter screen (AID 1224822; further: potency means the concentration at half of the fitted maximal effect). In a few lines:
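PGC/ERR cells rested 6 h, then compound-treated 17.5 h at 37 C. CellTiter-Fluor added for 30 min at 37 C, viability measured by fluorescence intensity.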

The test system of test [5] is estrogen-related receptor alpha (ERRalpha) with PGC-1alpha coactivator, human. The test can be described thus: qHTS assay to identify small molecule antagonists of the estrogen related receptor signaling pathway with the pleiotropic PPARgamma coactivator (PGC) (AID 1224821; calls by dose curve; further: nearly all actives have a fitted effect of over 50% in size; further: potency means the concentration at half of the fitted maximal effect). In a few lines:
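Quantitative HTS for antagonism: PGC/ERR cells received compounds after 6 h attachment and were incubated 18 h at 37 C, with luminescence (One-Glo) as the endpoint.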

A short description of test [6]: qHTS assay to identify small molecule agonists of the estrogen related receptor signaling pathway with the pleiotropic PPARgamma coactivator (PGC) (AID 1224823). In a few lines: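 Cell-based luciferase assay in the NTP-supplied PGC/ERR line, 2,000 cells/well; 18 h compound exposure at 37 C, luminescence after One-Glo.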

Structures are written as SMILES. Records with an inconclusive call do not appear. A number with no mark means an inactive call. Activity calls are given as the source filed them. Unless noted, the call rests on the fitted dose curve; in most records, active means well fitted curve in the direction sought with a large enough effect in the repeat runs; inconclusive means weak or mixed curves; inactive means no such curve, though single readings can be large; an effect the other way counts as inactive or inconclusive.

On to `CC(N)Cc1c[nH]c2ccc(O)cc12` (stereo unspecified), for which the Potency result in test [1], in test [2], in test [3] and in test [4] was “inactive” in each case.
In the case of `O=C1/C(=C/c2ccccc2)C[C@@]2(O)[C@H]3Cc4ccc(O)c5c4[C@@]2(CCN3CC2CC2)[C@H]1O5`, the Potency in test [1] was 8.74 µM (active); in test [2], 2.37 µM (active); in test [5], 2.2 µM (active); in test [4], 6.19 µM (active). For the same molecule, the Potency result in test [3] and in test [6] was “inactive” throughout.
Take `COc1cc(C(O)CN)ccc1O` (stereo unspecified): the Potency entry in test [1], in test [2], in test [3], in test [5], in test [4] and in test [6] was “inactive” each time.
